Measurements: PubChem BioAssay (NCATS)
Several values for one entry are separate records, joined by “and”; a condition that tells them apart may be missing. Equal entries are not always repeated. Inconclusive results are not listed. Entries that show only a call come without a potency. Some compounds were tested as several samples or in several runs, with calls that do not always agree. Activity calls are given as the source filed them. Unless noted, the call rests on the fitted dose curve; in most records, active means well fitted curve in the direction sought with a large enough effect; inconclusive means small, poorly fitted or top-dose-only effect, or another doubt; inactive means no such curve, though single readings can be large; an effect the other way counts as inactive or inconclusive.

How the values were obtained:
[1] = Cell Viability - LYMP1-002 - Assay at 16 hr (AID 948); further: potency means the concentration at half of the fitted maximal effect
Summary of the method: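 Acute cytotoxicity is scored as a concentration-dependent fall in intracellular ATP in a human lymphoblastoid line (LYMP1-002) after 16 hr compound exposure at 37 C, measured by luciferase luminescence.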

[2] = MultiTox-Fluor Cytotoxicity Assay - LYMP1-002 - Live Cells (AID 955);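 further: cells exposed to compound for 16 hours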; further: potency means the concentration at half of the fitted maximal effect
Summary of the method: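 Cells were seeded at 2500 per well and incubated 5 hr. Compounds were then added for 16 hr at 37 C, followed by MultiTox-Fluor reagent for 60 min at room temperature and fluorescence reading of viable-cell protease signal.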

[3] = MultiTox-Fluor Cytotoxicity Assay - LYMP1-002 - Dead Cells (AID 960); further: nearly all actives have a fitted effect of over 60% in size; further: potency means the concentration at half of the fitted maximal effect
Summary of the method: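 Cells were plated, rested 5 hr, then treated with compound dilution series for 16 hr at 37 C. After adding substrate reagent and 60 min at room temperature, dead-cell protease fluorescence gave concentration-response curves fitted by the Hill equation.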

[4] = MultiTox-Fluor Cytotoxicity Assay - LYMP1-003 - Dead Cells (AID 961);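 further: cells exposed to compound for 16 h at 37 °C; nearly all actives have a fitted effect of over 70% in size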; further: potency means the concentration at half of the fitted maximal effect
Summary of the method: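 LYMP1-003 lymphoblastoid, 2500 cells/well, 5 hr settle then 16 hr cpd at 37 C; MultiTox-Fluor reagent 60 min RT; Ex/Em 485/520 dead-cell signal; norm. DMSO = 0%, 15 uM tetraoctylammonium bromide = 100%; Hill AC50.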

[5] = MultiTox-Fluor Cytotoxicity Assay - LYMP1-003 - Live Cells (AID 962);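 further: cells exposed to compound for 16 hours at 37 °C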; further: potency means the concentration at half of the fitted maximal effect
Summary of the method: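 Acute cytotoxicity is scored as a drop in live-cell protease activity in human lymphoblastoid LYMP1-003 cells after 16 hr compound exposure at 37 C. AC50 values come from Hill-equation modelling of concentration-response data.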

[6] = Cell Viability - LYMP1-003 - Assay at 24 hr (AID 963); further: potency means the concentration at half of the fitted maximal effect
Summary of the method: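 Cytotoxicity is scored as a concentration-dependent fall in ATP-linked luciferase signal in human lymphoblastoid LYMP1-003 cells treated 24 hr at 37 C in complete culture medium.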

[7] = biological target: Pyruvate kinase PKM (Homo sapiens) (UniProt P14618); assay: qHTS Assay for Activators of Human Muscle Pyruvate Kinase (AID 954; active means well fitted curve in the direction sought with a large enough effect, not every such curve was filed as active)
Summary of the method: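 PKM2, human, >95% pure, 0.1 nM; PEP 0.5 mM (Km), ADP 0.1 mM; 50 mM imidazole pH 7.2, 50 mM KCl, 0.01% Tween 20, 0.05% BSA; 1 h RT; luciferase luminescence readout.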

[8] = biological target: Alpha-galactosidase (Coffea arabica) (UniProt Q42656); assay: Counterscreen for Glucocerebrosidase Inhibitors: qHTS Assay for Coffee Bean alpha-Galactosidase at pH 4.5 (AID 957); further: series mostly up to about 77 µM
Summary of the method: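 Enzyme is added first (2 nM final), then compounds titrated from 0.7 nM to 77 uM, then 80 uM 4-methylumbelliferyl alpha-D-galactopyranoside; after 20 min at room temperature a pH 10 NaOH/glycine stop precedes fluorescence reading at 365/440 nm.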

Sequence of Alpha-galactosidase (Coffea arabica) (Q42656 whole entry, looked up): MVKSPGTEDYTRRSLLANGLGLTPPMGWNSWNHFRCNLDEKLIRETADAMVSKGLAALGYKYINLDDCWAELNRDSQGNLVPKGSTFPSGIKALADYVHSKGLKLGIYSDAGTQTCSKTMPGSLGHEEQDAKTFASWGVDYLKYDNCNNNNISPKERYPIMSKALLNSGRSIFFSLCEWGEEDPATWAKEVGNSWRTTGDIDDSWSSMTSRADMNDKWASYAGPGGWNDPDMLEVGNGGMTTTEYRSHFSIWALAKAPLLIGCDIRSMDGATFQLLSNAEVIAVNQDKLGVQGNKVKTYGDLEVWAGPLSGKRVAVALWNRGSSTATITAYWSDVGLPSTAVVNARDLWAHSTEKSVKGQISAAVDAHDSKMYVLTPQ
Sequence of Pyruvate kinase PKM (Homo sapiens) (P14618 whole entry, looked up): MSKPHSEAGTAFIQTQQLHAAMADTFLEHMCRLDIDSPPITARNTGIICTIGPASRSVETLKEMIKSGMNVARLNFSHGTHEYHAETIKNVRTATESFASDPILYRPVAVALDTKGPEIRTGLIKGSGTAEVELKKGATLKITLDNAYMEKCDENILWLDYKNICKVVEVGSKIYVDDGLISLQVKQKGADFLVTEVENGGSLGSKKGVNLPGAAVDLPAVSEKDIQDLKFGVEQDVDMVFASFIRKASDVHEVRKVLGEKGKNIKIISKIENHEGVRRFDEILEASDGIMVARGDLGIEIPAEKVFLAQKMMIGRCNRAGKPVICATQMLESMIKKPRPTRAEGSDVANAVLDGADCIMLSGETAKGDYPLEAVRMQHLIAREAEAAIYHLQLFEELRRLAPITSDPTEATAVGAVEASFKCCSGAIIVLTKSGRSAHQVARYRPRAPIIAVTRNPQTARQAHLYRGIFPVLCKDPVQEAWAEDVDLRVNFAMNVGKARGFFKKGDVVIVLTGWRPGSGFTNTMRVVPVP

Structure (SMILES) | Potency [1] | Potency [2] | Potency [3] | Potency [4] | Potency [5] | Potency [6] | outcome [7] | outcome [8]
O=[N+]([O-])c1ccc(F)c([N+](=O)[O-])c1 | inactive | inactive | inactive | inactive | inactive | inactive |  | 
O=C/C=C/c1ccccc1 | inactive | inactive | inactive | inactive | inactive | inactive |  | 
CCCCCl | inactive | inactive | inactive | inactive | inactive | inactive |  | 
C[C@H]1CCC[C@H](O)CCCCCc2cc(O)cc(O)c2C(=O)O1 | inactive | inactive | inactive | inactive | inactive | inactive |  | 
Oc1cc(Cl)c(Cl)cc1Cl | inactive | inactive | inactive | inactive | inactive | inactive |  | 
O=C1CCO1 | inactive | inactive | inactive | inactive | inactive | inactive |  | 
CC(C)Nc1ccc(Nc2ccccc2)cc1 | 39.8 µM (active) | 25.1 µM (active) |  | 25.1 µM (active) | 50.1 µM (active) | 50.1 µM (active) |  | 
COc1ccc2c(c1OC)C(=O)OC2C1c2cc3c(cc2CCN1C)OCO3 (configuration not stated) | inactive | inactive | inactive | inactive | inactive | inactive |  | 
ClC=C(Cl)Cl | inactive | inactive |  | inactive | inactive | inactive |  | 
CCOC(=O)c1ccccc1C(=O)OCC | inactive | inactive | inactive | inactive | inactive | inactive |  | 
O=[N+]([O-])c1ccccc1 | inactive | inactive | inactive | inactive | inactive | inactive |  | 
ClCC1CO1 (configuration not stated) | inactive | inactive | inactive | inactive | inactive | inactive |  | 
CC(C)(C)c1cc(O)ccc1O | inactive | inactive | inactive | inactive | inactive | inactive |  | 
COC1=CC(=O)O[C@@H](/C=C/c2ccccc2)C1 | inactive | inactive | inactive | inactive | inactive | inactive |  | 
NNC(N)=O | inactive | inactive | inactive | inactive | inactive | inactive | inactive | inactive
C[C@H]1CC[C@@H]2[C@@H](C)[C@H]3[C@H](C[C@H]4[C@@H]5CC=C6CC(O[C@@H]7O[C@H](CO)[C@H](O)[C@H](O[C@@H]8O[C@H](CO)[C@@H](O)[C@H](O)[C@H]8O)[C@H]7O[C@H]7O[C@@H](C)[C@H](O)[C@@H](O)[C@H]7O)CC[C@]6(C)[C@H]5CC[C@]34C)N2C1 (some centres not stated) | 31.6 µM (active) | 12.6 µM (active) | inactive | 20 µM (active) | 25.1 µM (active) | 20 µM (active) |  | 

Structure (SMILES) | Potency [1] | Potency [2] | Potency [3] | Potency [4] | Potency [5] | Potency [6] | outcome [7] | outcome [8]
CC(C)CCON=O | inactive | inactive | inactive | inactive | inactive | inactive |  | 
O=C(O)C(Cl)(Cl)Cl | inactive | inactive | inactive | inactive | inactive | inactive |  | 
O=CC=O | inactive | inactive | inactive | inactive | inactive | inactive |  | 
O=C1C2CC=CCC2C(=O)N1SC(Cl)(Cl)Cl (configuration not stated) | 7.94 µM (active) and 10 µM (active) | 6.31 µM (active) and 5.01 µM (active) | 5.01 µM (active) | 10 µM (active) and 7.94 µM (active) | 12.6 µM (active) and 10 µM (active) | 12.6 µM (active) |  | 
O=Cc1ccco1 | inactive | inactive | inactive | inactive | inactive | inactive |  | 
CCCCCCCCOC(=O)c1ccccc1C(=O)OCCCCCCCC | inactive | inactive | inactive | inactive | inactive | inactive |  | 
[O]=[Cd] | inactive | inactive | inactive | inactive | inactive | inactive |  | 
O=C1C=CC(=O)C=C1 | inactive | inactive |  | inactive | inactive | inactive | inactive | inactive
S=C=S | inactive | inactive | inactive | inactive | inactive | inactive |  | 
Clc1ccccc1Cl | inactive | inactive | inactive | inactive | inactive | inactive |  | 
ClC(Cl)(Cl)Cl | inactive | inactive | inactive | inactive | inactive | inactive |  | 
[O]=[Cr](=[O])([OH])[O][Cr](=[O])(=[O])[OH] | inactive | inactive | inactive | inactive | inactive | inactive and 39.8 µM (active) |  | 
C=CCN=C=S | inactive | inactive | inactive | inactive | inactive | inactive |  | 
C[C@]12CCC(=O)C[C@@H]1CC[C@@H]1[C@@H]2CC[C@]2(C)[C@@H](O)CC[C@@H]12 | inactive | inactive |  | inactive | inactive | inactive |  | 
NCCCP(=O)(O)O |  |  |  |  |  |  | inactive | inactive
